Source: PubChem BioAssay AID1508600 (Functional Genomics Laboratory (NCATS/FGL), 2020)
Hit rate of the full screen: of about 53,000 sequences, about 3,700 (7%) were called active. This excerpt belongs to a sample that is enriched for actives. Unmarked numbers belong to inactive results.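 How the source made its calls: active means gene knockdowns whose robust z-score for IL-1 alpha signal is at least 2 or at most -2, so actives lie on both sides; inactive means the rest.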

assay: Components of the Cytosolic LPS Sensing Pathway: Gene Identification via Genome-wide siRNA Screen; details: RAW264.7 macrophages, IL-1a HTRF, actives lie on both sides, screened at 100 nM (by protocol), cells primed 5 h with Pam3CSK4 first;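 further: robust z of the log signal after scaling to non-targeting control siRNA wells of the plate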
Outline: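 IL-1a HTRF of supernatants after 24 hour LipidA transfection of Pam3CSK4-primed (5 hours) RAW264.7 cells, 48h post-siRNA transfection (100 nM). Scores: percent of plate negative-control median, then log-based robust z-score.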

Sequence | z-score
GCAGAUAUUUUUGUAAGCATT against Csmd1 | -0.644
GCUCUAGGGUCGUAAUGUUTT against Ralb | -2.33 (active)
GGCUACAAAGAUGCAGACUTT against Pi4k2a | 0.22
GCAUAAACUAACCACUUAGTT against Evi2b | -1.77
GGUGAACUUGUGUCUCACUTT against Tango2 | 0.0582
GGGAGUCCUGAAGGACUACTT against Lgmn | -0.0947
GGAGCCUCCAAGUUGUAAGTT against Ifi27l2b | 0.748
GGAGGUUCUACCCUGUUCATT against Actr1a | 0.48
GGAAGAAUGUGAUGACUCATT against Zfp11 | -0.471
GCCAAGAUGGUUAAAUACCTT against Ankrd34b | -1.64
GGUGGUUUUCAGCAAGUACTT against Pde9a | -0.514
CCCUUGCUAGUCCUUCUAUTT against Bora | -0.65
GGAGGUAAAGAUCAUGUCATT against Ddr1 | -1.39
CCAUGUUUAUGGCACGCUGTT against Postn | 0.536
GCUCUACUGCUUCCUUGUUTT against Olfr229 | -0.338
GGACUGACUGGCUUCAUUGTT against Atl2 | -2.52 (active)
GGAUGUCUACUGGAAUGUUTT against Pigv | -1.16
GGAUCAUGGGCGAAUGAUGTT against Rae1 | -1.41
GGAGUCGAAUCUUCUCUAATT against Taco1 | -1.07
GCCAGAACCUGACUUAUAUTT against Mia2 | -0.0793
GGACCCAGAUGUGACUGAGTT against Svil | 0.242
GCAGAAGUCUCGUAUCCAGTT against Arl6ip4 | 0.337

Sequence | z-score
GCAUAUACUUGAUUACCGUTT against Olfr830 | -0.391
GCCAUUGCUAGUAAUUCUUTT against Vkorc1l1 | 0.444
CUCUAGCUACUAUUUUCUCTT against Olfr824 | -1.57
GGAAGCAGAAGCUAAAGUGTT against Ubap1 | 2.11 (active)
GGUUUAUGACAAACUGAAATT against Enpp4 | -0.0826
GGAACAAAGAGGUGAUGUUTT against Olfr109 | -0.949
GCCACAGGAUGCUAGCAAATT against Bex2 | 0.282
GGUGGUGAUAAGCUUCCUCTT against Olfr1417 | -1.87
GGAGAUCUAUUGGAUCCAUTT against Trim12a | 0.337
GCCAAUGGUCACGAACCUATT against Senp5 | -0.217
GGGCAGAGGCAUUUCUGUATT against Psg23 | 1.76
GAUUUUCUUUGUUCAUCUCTT against Olfr727 | -0.535
GGAAGGUUUCGCUUUGAAUTT against Tarm1 | -0.469
GGGUCCUUUUUAGCUGUAGTT against Vdac1 | 3.83 (active)
GCUCUAAAACUGUGUACUCTT against 4930579K19Rik | -0.167
GGCUGUGACUUUUGAUCUATT against Prelid3b | 0.46
CCUUGGCAGGUAUAGUGUUTT against Klk9 | -1.09
GGCUUGUUAAUGAAUGCACTT against Ankrd9 | -0.894
CGAGAAACAGAGUAUCAAGTT against Utp23 | 0.776
GGUCUGUCUCCAGAUUGCUTT against Olfr56 | -1.73
GCCCAUGUAUCCAAAAGAATT against Cnmd | -1.59
GGUUGUAGGAAGAAGAGAATT against Olfr957 | -0.798

Sequence | z-score
CCAUGAUUAAGGGUCUCUATT against Ldha | 0.111
GGAUGCAGAGACCUAUUUCTT against Cacng5 | -0.158
GGUACUGGCAUGGUGACAATT against Mmp11 | -2.52 (active)
GCAGUGUAUACCUGGGCUATT against 1700001C19Rik | 0.388
GGAGAGCUGGUGUUUUAGATT against Tnfrsf17 | 2.74 (active)
CCUUCUGUAUAGGUUCUGGTT against Slc41a3 | 0.716
GGCCAUCUUGAAUUUUUUATT against 2410002F23Rik | 0.0652
GCUACAUCGCUCUUAUAGCTT against Foxl1 | 0.0236
CCGUGGAACUUAAAUAGUUTT against Pard6g | 2.66 (active)
GGCAAGGAAUCAAUGUCUCTT against Fscn2 | -0.229
GCUCCGUGUUGACUCAAAATT against Foxg1 | 2.46 (active)
GGAGAAUCCUGUUUUUUGUTT against Elp4 | 0.43
GGUCUACGGCACCUUCUAUTT against Bsnd | -0.438
CCUUCCUGUUGUCAUGAGATT against Eipr1 | -0.868
GGUCACUGUUAGUUAUUAATT against Tcerg1l | 0.954
GGCAAACAUCUGUAUCUAUTT against Golph3 | -0.571
GGAGCUAGACAAAACUAAATT against Vmn2r81 | -0.882
GGUUCUUGUUCAUUCUCUUTT against Slc4a4 | -0.0837
GGUGGACGUACUUUUUAACTT against Gata3 | 2.59 (active)
GCUUUUGACACUUAUAUGATT against Ptk7 | -0.299
GCAGAAUCGCUUCAGUUCUTT against Tmed6 | 0.49
GCCAUAACCUACAUUGUCATT against Loxhd1 | -2.86 (active)

Sequence | z-score
GGAAGUAAAGGGAUUUAACTT against Ankrd46 | 2.19 (active)
GCUGUGGAACUUAUGUUUUTT against Faxc | -0.518
GGCUAUGUCUGUUUCCUUUTT against Defa-rs10 | 0.963
GCUUUAGUGACGGCUCGAATT against Zscan2 | 2.07 (active)
GGUGUAUCGGAACAGUGAGTT against Det1 | -2.8 (active)
CCUUGAUCUACAUAGAACCTT against Olfr177 | 0.338
GGGUAAUGGGCCAGUAUCATT against Fam229b | -2.92 (active)
GGGACAGCUUUUGUGACUCTT against Raver1 | -2.16 (active)
GGCUUAAAGGUCCUGUGCUTT against Ighmbp2 | -2.89 (active)
GCUAACCCUCGUUUAGAAGTT against Apol9b | 0.529
GAAGACUUCAAUCAACCAGTT against Trim6 | -0.396
GCUCACUAUGUAAAGAGAATT against Itpk1 | 0.807
UUGUGAUUCCAAUUUCCCUTT against Olfr1330 | -0.32
CGGUGAUCGUCAUUUUAUUTT against Ap4m1 | 2.47 (active)
CGGGUGCUAAAAUGUCUAUTT against Khdrbs2 | 2.81 (active)
GCAUCCAUCAAAUCAAAAUTT against Met | 3.03 (active)
GGUUCAACACGAUGUUCGATT against Nr1i2 | 0.162
GGAUCUUACUAUCACCAGCTT against Foxf1 | 1.99
GGUCCUUGUACAACCACCCTT against Acd | 0.516
GGUCUCGCUCCAAGGAAGATT against Tra2b | 2.56 (active)
GGAACAAAGAAGUCAAAGATT against Olfr16 | -0.765
CGGAGUAGCGAUUAUGGUGTT against Art5 | -0.535

Sequence | z-score
GGCUCUGGAAAAGAACAACTT against Sds | 1.52
GCCAUCUACUCUUUAAAUATT against Pdha1 | 0.351
GGCAUGAUGCUGAUCAUUCTT against Olfr1100 | -0.0763
GCUUCUCUACACCACAGACTT against Olfr796 | -0.0426
GGAUCUAUGGACGACCUUCTT against Kcnj10 | -0.643
GUCCCACACUGAUAAGAUUTT against Lcorl | -0.602
GGCUUUCCCAAAGACUUCUTT against Col11a2 | 0.518
GGCUCAAAGAAUAUGCCAATT against Rad54b | 0.99
CCCGUGCCUUCCUUAAAGCTT against Ggt6 | 0.327
GGUUCACGGUUUAUAAAGUTT against Sgk3 | -0.652
GGCAUGUUGAUGGGAAUUUTT against Srp9 | 0.536
GGAAAGUGUGUGUUAUAUUTT against Zfp358 | 1.98
GGAAAUGUUGAAUCUUGCUTT against Mfsd4a | 0.0725
GGCCACCAAGACCAAUGAUTT against Akap8 | 0.154
GCUUAGGAAUGGCGACAACTT against Vmn1r188 | -0.413
CCCACAGUGCAAAAAUGACTT against Olfr663 | -2.26 (active)
CCAACUCGGCUGUUUUUUATT against F11r | 0.149
GCAAGACACUUGAUAACUCTT against Znrd1as | 2.34 (active)
AUGUGGCAAAACCUUUGCATT against Zfp960 | 0.615
UAGUCAUUGGGAUUCCUUCTT against Olfr112 | 2.98 (active)
